The source of these data is PubChem BioAssay AID886 (National Center for Advancing Translational Sciences (NCATS), 2007).

Each structure is given as a SMILES string. About 2,500 (3.4%) of roughly 73,000 compounds were called active. Roughly 7% stayed inconclusive and do not appear here. What follows is part of a selection rich in actives, with near analogues and random picks from the rest. Where a call stands in place of a potency, no number is given. A number with no mark means an inactive call. Calls follow the shape of the dose curve; as a rule, active = well fitted inhibition curve with a large enough effect; inconclusive = small, poorly fitted or top-dose-only effect; inactive = no such curve, though single readings can be large or run the other way.
Potency is read from the fitted curve at half-maximal effect.

In this experiment the target is 3-hydroxyacyl-CoA dehydrogenase type-2 (Homo sapiens) (UniProt Q99714). Nature of the experiment: qHTS Assay for Inhibitors of HADH2 (Hydroxyacyl-Coenzyme A Dehydrogenase, Type II). Also: nearly all actives have a fitted effect of over 60% in size. Conditions: recombinant HADH2, NADH fluorescence, beta-hydroxybutyryl-CoA; series mostly up to 57.1 µM. The method, boiled down: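 NADH fluorescence (ex 360/em 450 nm) read every 30 s for 4 min; activity taken as last-minus-first time point difference. Enzyme 20 nM, NAD+ 1 mM, beta-hydroxybutyryl-CoA 90 uM, pH 9.0 Tris buffer.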
Sequence of 3-hydroxyacyl-CoA dehydrogenase type-2 (Homo sapiens) (Q99714 whole entry, looked up): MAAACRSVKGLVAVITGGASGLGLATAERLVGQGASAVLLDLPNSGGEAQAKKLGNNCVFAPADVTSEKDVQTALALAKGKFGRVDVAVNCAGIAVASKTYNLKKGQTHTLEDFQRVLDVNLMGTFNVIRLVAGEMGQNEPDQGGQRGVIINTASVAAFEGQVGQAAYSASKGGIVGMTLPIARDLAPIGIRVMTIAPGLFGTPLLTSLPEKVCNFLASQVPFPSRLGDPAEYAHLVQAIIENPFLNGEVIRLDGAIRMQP
Sequence of 3-hydroxyacyl-CoA dehydrogenase type-2 (Homo sapiens) (Q99714 whole entry, looked up): as above
On the technique in general: qHTS replaces the single test concentration by a dilution series.
With `C/C(CCN1CCc2nc(-c3ccccc3)c(-c3ccccc3)cc2C1)=N\O[C@@H](C)c1cn([C@@H]2COC[C@@H]2O)nn1`, the activity change, negative = inhibition was -0.942% [at 11.4 µM].

Consider `O=c1[nH]c(-c2ccccc2)c(-c2ccccc2)[nH]1`, for which the Potency is 3.16 µM (active).

As for `O=C(Oc1ccc2c(c1)CN(Cc1ccccc1)CO2)c1ccccc1`, the activity change, negative = inhibition is -11.9% [at 11.4 µM]. As for `CO[C@H]1COC(=O)[C@H](Cc2ccccc2)NC(=O)C/C=C\[C@@H](C)[C@H](OC)COC(=O)C/C=C\[C@@H]1C`, the activity change, negative = inhibition is 2.71% [at 11.4 µM]. Still for that read-out and setting: for `O=C1OCCC=C1[C@@H](O)CCc1ccccc1` the value was -6.14% [at 11.4 µM]. For `O=C(c1ccncc1)N1CCC2(CCN(Cc3cc(C(F)(F)F)cc(C(F)(F)F)c3)CC2)CC1`, the Potency result is “inactive”. In the case of `CN(C)CCCNC(=O)c1ccc2[nH]c3ccccc3c2c1`, the Potency was 25.1 µM (active). Still for that read-out and setting: for `CC(C)NC(=O)N1CC[C@@]2(CCCN(C(=O)c3cccc(F)c3)C2)C1` the value was “inactive”; for `CCS(=O)(=O)N(C)[C@@H]1c2cc(C#N)ccc2OC(C)(C)[C@H]1O`, “inactive”. Same read-out and setting: for `CN1CCC(CNC(=O)c2ccc(-n3c(=O)c(=O)[nH]c4ccccc43)cc2)CC1` the value was “inactive”. Regarding `COc1ccc(N2CCN(C(=O)CSc3ncnc4c3cnn4-c3ccc(OC)cc3)CC2)cc1`, the Potency result was “inactive”. Same read-out and setting: for `COc1ccc(OC)c(C(=O)CSc2nnc(-c3cccs3)o2)c1` the value was 25.1 µM (active). For the compound `COc1ccc(N)c(OC)c1`, the Potency result was “inactive”. On the same count and under the same terms, for `CCN1C(=O)/C(=C\N2CCN(c3ccccc3)CC2)SC1=S` the value was “inactive”; for `CC(NCCO)C(=O)C12CC3CC(CC(C3)C1)C2` (stereo not drawn), 31.6 µM (active). The same measure, in the same setting: for `COCC(=O)N1CCC2(CCCN(c3ccccc3)C2)CC1` the value was “inactive”; for `Cc1cc(C(=O)O)ccc1[N+](=O)[O-]`, “inactive”; for `Cc1cnc(CNc2ncncc2-c2ccccc2Cl)cn1`, “inactive”. As for `CCCn1c(-c2ccc(F)cc2)nc2c(NCC3CCCN3CC)nc(C)nc21` (stereo not drawn), the Potency entry was “inactive”. In the case of `CC(C)c1ccc2c([Si](C)(C)C)c3c(nc2c1)-c1cccc(=O)n1C3`, the Potency result was “inactive”. `CCN1C(=O)/C(=C2/Sc3ccccc3N2CCCS(=O)(=O)O)SC1=S`: the Potency was 20 µM (active). Same read-out and setting: for `CC(=O)N1CCC2(CC1)CCN(c1ccncc1)CC2` the value was “inactive”.

In the case of `C/C(CCN1CCCCc2nc(C)c(C)cc21)=N\O[C@@H](C)c1cn([C@@H]2COC[C@@H]2O)nn1`, the activity change, negative = inhibition was -2.51% [at 11.4 µM].

On to `CC1CCCCN1CCCNC(=O)c1ccc(-n2c(=O)c(=O)[nH]c3ccccc32)cc1` (stereo not drawn), for which the Potency entry was “inactive”. Consider `CC(C)c1cc(CN(C)C)c(O)c(C(C)(C)C)c1`, for which the activity change, negative = inhibition was -0.755% [at 11.4 µM].

For `COc1cc(NC(=O)N2CCOCC2)cc(OC)c1`, the Potency result is “inactive”. Take `Cc1cc(N2CCCCC2)nc2ccc(Cc3ccc4nc(N5CCCCC5)cc(C)c4c3)cc12`: the activity change, negative = inhibition is 1.3% [at 11.4 µM]. Take `N=C(CC(=O)Nc1ccccn1)c1ccccc1`: the activity change, negative = inhibition is 6.89% [at 11.4 µM].
